The values below come from PubChem BioAssay (NCI).

The nature of test [1]: NCI Yeast Anticancer Drug Screen. Data for the rad50 strain (AID 155).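 Further: 0% = growth of vehicle-only cultures of the same strain.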 The following applies: S. cerevisiae rad50 strain growth inhibition; at 50.0 µM; stronger effect = higher value. Put shortly:
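Genetically altered yeast (DNA repair pathway); compound treatment; growth inhibition vs vehicle ctrl.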

Test [2] is described as follows: NCI Yeast Anticancer Drug Screen. Data for the mec2-1 strain (AID 157). The conditions noted are these: S. cerevisiae mec2-1 strain, at 50.0 µM, stronger effect = higher value. Put shortly:
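Each compound was tested on mec2-1 yeast, a strain altered in DNA damage repair or cell cycle control. Growth inhibition is reported relative to vehicle.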

Test [3] can be described thus: NCI Yeast Anticancer Drug Screen. Data for the sgs1 mgt1 strain (AID 161).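 Further: 0% = growth of cultures given vehicle only.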 The conditions noted are these: S. cerevisiae sgs1 mgt1 strain, at 50.0 µM, stronger effect = higher value. The essentials: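 Test agents were incubated with a DNA-repair-mutant yeast strain. Growth was then read and compared against vehicle-treated controls.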
A short description of test [4]: NCI Yeast Anticancer Drug Screen. Data for the cln2 rad14 strain (AID 165).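 Further: 0% = growth equal to vehicle treated cultures.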 The following applies: S. cerevisiae cln2 rad14 strain, at 50.0 µM, stronger effect = higher value. Put shortly: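 Test compounds were added to cln2 rad14 yeast cultures; inhibition of growth was then determined by comparison with vehicle treatment.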
The nature of test [5]: NCI Yeast Anticancer Drug Screen. Data for the bub3 strain (AID 167). The conditions noted are these: S. cerevisiae bub3 mutant strain, at 50.0 µM, stronger effect = higher value. Put shortly:
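Yeast carrying a defined mutation is treated with each compound, and growth is compared with that of vehicle-exposed cells to give inhibition.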

The nature of test [6]: NCI Yeast Anticancer Drug Screen. Data for the mlh1 rad18 strain (AID 175). The following applies: S. cerevisiae mlh1 rad18 strain growth inhibition; at 50.0 µM; stronger effect = higher value. The essentials:
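Inhibition values reflect reduced growth of mutant yeast versus vehicle-treated controls following compound exposure; the mutations affect DNA damage repair.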

About 79,000 compounds went through this panel and 15% of them were active in at least one assay; those are over-represented in the sample as a whole. Values without a mark were called inactive. The source made the active and inactive calls. No stated cut-off is given here; in the data, active means growth inhibition above about 70%; inactive means the rest.

As to `OC1CC=CC1`, the growth inhibition was 2.45% in test [1]; -3.5% in test [2]; -4.6% in test [3]; 0.35% in test [4]; 8.25% in test [5]; -12.8% in test [6].
`CC(=O)Nc1cc(OC(C)=O)c(OC(C)=O)c2ccccc12`: the growth inhibition in test [1] was -7.45%; in test [2], -6.9%; in test [3] it was -0.6%; in test [4], -1.55%; in test [5] it was -33.1%; in test [6], 1.1%.
For `CCN(CC)CCCCCOC(=O)c1ccccc1`, the growth inhibition in test [1] was 23.2%; in test [2] it was 28.2%; in test [3], 48.5%; in test [4], 40%; in test [5] it was 43.4%; in test [6] it was 18.6%.
With `CC1(C)N=C(C(N)=O)c2ncn(CCCO)c2N1`, the growth inhibition in test [1] is -13.5%; in test [2], -12.6%; in test [3] it was -48.4%; in test [4], 23.2%; in test [5], -0.35%; in test [6], -6.8%.
Regarding `C=CCN(CC=C)C(=O)Nc1cccc2c(NC(=O)N(CC=C)CC=C)cccc12`, the growth inhibition is -24% in test [1]; -23.6% in test [2]; -17.5% in test [3]; 4.5% in test [4]; -21.8% in test [5]; -23.4% in test [6].
On to `O=C(O)CC(NC(=O)C(CC(=O)OCc1ccccc1)NC(=O)OCc1ccccc1)C(=O)OCc1ccccc1` (stereo unspecified), for which the growth inhibition in test [1] was 44.5%; in test [2], 20.6%; in test [3], 27.4%; in test [4] it was 24.4%; in test [5], -5.8%; in test [6] it was 36.6%.
Consider `Nc1ccc(S(=O)(=O)NCCS(=O)(=O)O)cc1`, for which the growth inhibition in test [1] was 3.45%; in test [2] it was 4.25%; in test [3], -36.8%; in test [4] it was -29.3%; in test [5], -16.2%; in test [6] it was -3.75%.
Consider `O=[N+]([O-])c1ccc(Cl)cc1N/N=C/c1cccs1`, for which the growth inhibition in test [1] is -46.1%; in test [2], -40.2%; in test [3] it was -40.8%; in test [4] it was -9.5%; in test [5], -30.8%; in test [6] it was -31.8%.
Take `CCOC(=O)C(=O)C(Cc1ccccc1)C(=O)OCC` (stereo unspecified): the growth inhibition is 0.2% in test [1]; -3.95% in test [2]; 9.75% in test [3]; -46.5% in test [4]; 11.7% in test [5]; -7.2% in test [6].
As to `CCCCN(CC)CCNc1cc(C)nc(/N=C(\N)Nc2ccc(Cl)c(Cl)c2)n1`, the growth inhibition was 95.8% (active) in test [1]; 85% (active) in test [2]; 96.3% (active) in test [3]; 29.1% in test [4]; 76.5% (active) in test [5]; 92.5% (active) in test [6].
`O=C(CC/C(CC(=O)c1ccc(Cl)cc1)=N\O)Nc1cccc(Cl)c1`: the growth inhibition in test [1] was -31.9%; in test [2] it was -2.4%; in test [3], -6.45%; in test [4], -3.85%; in test [5], 0.7%; in test [6], -11.6%.
For `COC(=O)C1Cc2cc(OC)c(OC)cc2C(c2ccc(OC)c(OC)c2)C1C(N)=O` (stereo unspecified), the growth inhibition in test [1] is -7.9%; in test [2], 11.3%; in test [3], -8.3%; in test [4], 0.25%; in test [5] it was -0.9%; in test [6] it was -1.95%.
As for `COCCOC(=O)Nc1c(Cl)cccc1Cl`, the growth inhibition was 1.45% in test [1]; -18.5% in test [2]; -8.35% in test [3]; 5.3% in test [4]; -25.6% in test [5]; -8.2% in test [6].
Turning to `COc1cc(Br)c(C=Nc2cccc3ccc(OS(=O)(=O)c4ccc([N+](=O)[O-])cc4)cc23)cc1OC`, the growth inhibition in test [1] is 7.6%; in test [2] it was -16.6%; in test [3] it was 0.65%; in test [4], 4.3%; in test [5], 5.5%; in test [6] it was 15.6%.
As to `N#CCC1C2CC3C(C2=O)C13` (stereo unspecified), the growth inhibition is -0.6% in test [1]; 5.85% in test [2]; -2.2% in test [3]; 22.4% in test [4]; 4.65% in test [5]; -39.8% in test [6].
As for `S=c1s/c(=C\c2ccccc2)c2nc3ccccc3n12`, the growth inhibition in test [1] is 7.15%; in test [2] it was 9.2%; in test [3] it was -9.4%; in test [4] it was -46.7%; in test [5], 13.9%; in test [6], 4.75%.
`CCCCNc1nc2ccccc2c2c1ncn2CC(C)C`: the growth inhibition was -7.4% in test [1]; 34.5% in test [2]; 14.1% in test [3]; 23.5% in test [4]; 46.5% in test [5]; 30.3% in test [6].
`Cc1ccc(C)c(NS(=O)(=O)c2ccc(Cl)c([N+](=O)[O-])c2)c1`: the growth inhibition in test [1] was 97.1% (active); in test [2] it was 98.2% (active); in test [3], 97.8% (active); in test [4], 96.8% (active); in test [5], 97.9% (active); in test [6], 98% (active).
For the molecule `Cc1ccsc1C(=O)C(CC(=O)c1cccs1)c1ccsc1` (stereo unspecified), the growth inhibition was -5.45% in test [1]; -8.45% in test [2]; -0.9% in test [3]; 17.3% in test [4]; 25.4% in test [5]; 16.4% in test [6].
Take `CCOC(=O)c1[nH]c(C)c(C(=O)OC(C)(C)C)c1C`: the growth inhibition in test [1] is 4.55%; in test [2] it was 14.8%; in test [3] it was 0.35%; in test [4], 10.4%; in test [5], -4.65%; in test [6], 0.45%.
`O=C1CCCCC1CN1CCOCC1` (stereo unspecified): the growth inhibition in test [1] was -37.5%; in test [2] it was -24.2%; in test [3], -5.3%; in test [4], -6.45%; in test [5] it was -22.1%; in test [6], -16.4%.
On to `CNC(=O)Nc1nnnc2ccccc12`, for which the growth inhibition in test [1] is 10.1%; in test [2] it was 1.45%; in test [3], -4.05%; in test [4], -10.6%; in test [5] it was -0.15%; in test [6], 13.9%.
Take `Cc1cc(C)nc(C)c1`: the growth inhibition was -22.2% in test [1]; -15.1% in test [2]; -14.2% in test [3]; -11.1% in test [4]; -3.4% in test [5]; 23.9% in test [6].
For `ClC12CCC(Cl)(CC1)CC2`, the growth inhibition in test [1] was 10.5%; in test [2] it was 0.65%; in test [3] it was -3.95%; in test [4], -50.6%; in test [5], -10.7%; in test [6] it was -7.95%.
Take `CC(C)C(C)(O)c1ccccc1` (stereo unspecified): the growth inhibition was -3.15% in test [1]; -28.8% in test [2]; 5.35% in test [3]; -10.9% in test [4]; 0.35% in test [5]; 0.9% in test [6].
Take `CN1CCc2c1nc(-c1ccc([N+](=O)[O-])cc1)c1c2N(C)CC1`: the growth inhibition was 13.2% in test [1]; 0.7% in test [2]; 2.8% in test [3]; 6.85% in test [4]; 10.8% in test [5]; 9.95% in test [6].
Consider `CC1SC2=NC3=C(c4ccccc4C3=O)C(c3ccc(F)cc3)N2C1=O` (stereo unspecified), for which the growth inhibition was 34.4% in test [1]; 24.2% in test [2]; 35.8% in test [3]; 32% in test [4]; 47.1% in test [5]; 22.8% in test [6].
For the molecule `CCCCCCCCNC(=O)c1ccccc1C(=O)O`, the growth inhibition is 1.6% in test [1]; 14.9% in test [2]; 51.2% in test [3]; -32.8% in test [4]; 44.6% in test [5]; 13.4% in test [6].
With `O=C(N[C@@H](CCl)[C@H](Cl)c1ccc([N+](=O)[O-])cc1)c1ccc([N+](=O)[O-])o1`, the growth inhibition was 85.3% (active) in test [1]; 76.2% (active) in test [2]; 93.3% (active) in test [3]; 83.7% (active) in test [4]; 87.3% (active) in test [5]; 92.8% (active) in test [6].
Consider `COc1ccc2cc(C(=O)Nc3ccc(O)c(C(=O)O)c3)ccc2c1OC`, for which the growth inhibition in test [1] was -2.2%; in test [2], 0.5%; in test [3] it was -7.6%; in test [4], -10.6%; in test [5] it was 2.95%; in test [6] it was -22.6%.
`Cc1cc2c(c(C(=O)NCC(=O)N[C@@H](C)C(=O)OCc3ccccc3)c1)Oc1c(cc(C)cc1C(=O)NCC(=O)N[C@@H](C)C(=O)OCc1ccccc1)S2`: the growth inhibition in test [1] is 26.4%; in test [2], 16.8%; in test [3] it was 23.8%; in test [4], 33%; in test [5], 19.6%; in test [6] it was 33.2%.
Turning to `CC(=O)Nc1cc2c(s1)CCC1CC(=O)NN=C21` (stereo unspecified), the growth inhibition in test [1] is -12.4%; in test [2], -25.6%; in test [3], -31.8%; in test [4], 1.9%; in test [5] it was -9.35%; in test [6] it was -11.5%.
Consider `CC(C)CC1N=C(OCc2ccccc2)OC1=O` (stereo unspecified), for which the growth inhibition in test [1] is -16.6%; in test [2] it was -79.5%; in test [3], -20.4%; in test [4], -15.7%; in test [5], 5.25%; in test [6], -14.2%.
Take `C/C=C/CS(=O)(=O)Cc1ccccc1`: the growth inhibition in test [1] was 1.85%; in test [2], -11.8%; in test [3], -5.95%; in test [4] it was -3.95%; in test [5], -4.3%; in test [6], -14.9%.
Regarding `C=CC(=O)OCCCCCCCCCC`, the growth inhibition in test [1] is 47.8%; in test [2], 5.6%; in test [3], 28.8%; in test [4], -0.7%; in test [5], 13.8%; in test [6], 42.1%.
With `Clc1ccc(Cl)c(N=Nc2cc3c4c(c2)CCN4CCC3)c1`, the growth inhibition is -34% in test [1]; -35.1% in test [2]; -15.2% in test [3]; -16.3% in test [4]; -10.8% in test [5]; -18.8% in test [6].
